Experimental data taken from PubChem BioAssay (EPA / NIEHS).
Calls of active or inactive are those of the source. How the source made its calls: active means hit-call score of the fitted dose curve at least 0.9, where 1 is the maximum; inactive means score below 0.9.

Key:
[1] = biological target: Bile acid receptor (Homo sapiens) (UniProt Q96RI1); assay: ATG_IR1_CIS: Attagene CIS-FACTORIAL HepG2 Assay for human Nuclear Receptor Subfamily 1 Group H Member 4 (NR1H4), IR1 submotif (AID 2282946); settings: IR1 reporter transcription, actives raise or lower the signal
In short: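 Transient MRTU transfection, HepG2; 24 h dosing; RNA → RT-PCR → 6-FAM primer extension → HpaI digest → capillary electrophoresis fluorescence. Gain/loss of signal fitted relative to DMSO.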

[2] = ATG_GRE_CIS: Attagene CIS-FACTORIAL HepG2 Assay for human Glucocorticoid Response Elements (GRE) (AID 2282947); settings: HepG2 GRE cis-reporter, Attagene multiplex mRNA; actives raise or lower the signal
In short: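 Following 24 h chemical exposure of transiently transfected HepG2 cells, total RNA was reverse-transcribed and reporter cDNA amplified, fluorescently labelled and sized by capillary electrophoresis. Signal gain or loss was fitted relative to DMSO vehicle.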

[3] = ATG_ISRE_CIS: Attagene CIS-FACTORIAL HepG2 Assay for human Interferon Regulatory Factor 1 (IRF1) binding to an Interferon-Stimulated Response Element (ISRE) (AID 2282948); settings: HepG2 ISRE cis-reporter (Attagene), mRNA transcription readout; actives raise or lower the signal
In short: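 Transiently transfected HepG2 cells carrying cis-element reporter units, dosed 24 hours. Reporter mRNA quantified by RT-PCR, fluorescent primer extension, HpaI digestion and capillary electrophoresis. Bidirectional fitting relative to DMSO.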

[4] = ATG_M_32_CIS: Attagene CIS-FACTORIAL HepG2 Assay for M32 Transcription Factor (Internal Marker) (AID 2282949); settings: HepG2 Attagene cis-factorial M32 reporter, mRNA; actives raise or lower the signal;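 further: background control marker of the multiplexed CIS panel rather than a real target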
In short: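 HepG2 cells transiently transfected with multiplexed cis-regulated reporter units, dosed 24 h. Reporter mRNA quantified by RT-PCR, 6-FAM labelling, HpaI digestion and capillary electrophoresis; bidirectional fit vs DMSO.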

[5] = ATG_M_06_CIS: Attagene CIS-FACTORIAL HepG2 Assay for M06 Transcription Factor (Internal Marker) (AID 2282950); settings: HepG2 Attagene CIS-FACTORIAL M06 internal marker reporter; actives raise or lower the signal
In short: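 Cells (HepG2, transiently carrying cis-driven reporter units) receive chemical for 24 h before RNA isolation. Reporter cDNA is PCR-amplified, FAM-labelled by primer extension, HpaI-digested and sized on a capillary analyser.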

[6] = biological target: Hepatocyte nuclear factor 6 (Homo sapiens) (UniProt Q9UBC0); assay: ATG_HNF6_CIS: Attagene CIS-FACTORIAL HepG2 Assay for human Hepatocyte Nuclear Factor 6 (HNF6) (AID 2282952); settings: HepG2 Attagene cis-factorial HNF6 reporter transcription; actives raise or lower the signal
In short: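 Transiently transfected HepG2 cells expressing cis-regulated reporter transcription units were exposed to chemical for 24 h in a 24-well format. Reporter transcript abundance was determined by fluorescence capillary electrophoresis.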

[7] = ATG_MRE_CIS: Attagene CIS-FACTORIAL HepG2 Assay for human Metal Responsive Element (MRE) (AID 2282954); settings: HepG2 MRE cis-reporter transcription, Attagene multiplex; actives raise or lower the signal
In short: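 Step one: transfect HepG2 with cis-regulated reporter units. Step two: dose 24 h. Step three: isolate RNA, RT-PCR, 6-FAM label, HpaI digest, capillary electrophoresis. Fit bidirectionally to DMSO.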

[8] = ATG_PBREM_CIS: Attagene CIS-FACTORIAL HepG2 Assay for human Phenobarbital-responsive Enhancer Module (PBREM) (AID 2282955); settings: HepG2 PBREM cis-reporter, Attagene multiplexed transcription; actives raise or lower the signal
In short: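 HepG2 cells transiently transfected with multiple cis-regulated reporter units measure endogenous transcription factor activity; 24 h compound exposure. Reporter mRNA quantified by RT-PCR, fluorescent labelling, HpaI digestion and capillary electrophoresis; bidirectional fit versus DMSO.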

[9] = biological target: Paired box protein Pax-6 (Homo sapiens) (UniProt P26367); assay: ATG_Pax6_CIS: Attagene CIS-FACTORIAL HepG2 Assay for human Paired Box 6 (PAX6) (AID 2282956); settings: HepG2 CIS-FACTORIAL PAX6 reporter transcription, RNA readout; actives raise or lower the signal
In short: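 HepG2 cells transiently transfected with cis-promoter-driven multiplexed reporter units sensing endogenous transcription factor activity; 24 h chemical exposure. Reporter mRNA quantified by RT-PCR, 6-FAM labelling, HpaI digestion and capillary electrophoresis; bidirectional fit versus DMSO baseline.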

[10] = ATG_PXRE_CIS: Attagene CIS-FACTORIAL HepG2 Assay for human Pregnane X Receptor Element (PXRE) (AID 2282957); settings: HepG2 Attagene CIS-FACTORIAL PXRE reporter, mRNA; actives raise or lower the signal
In short: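 Cis-element reporter mRNA in human hepatoma HepG2 cells is measured 24 h post-dosing by RT-PCR, primer-extension labeling and capillary electrophoresis; gain or loss of signal is fitted relative to DMSO.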

[11] = ATG_PPRE_CIS: Attagene CIS-FACTORIAL HepG2 Assay for human Peroxisome Proliferator-activated Response Element (PPRE) (AID 2282958); settings: HepG2 PPRE cis-element reporter, Attagene transcription factor profiling; actives raise or lower the signal
In short: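 HepG2 cells are transiently transfected with multiplexed cis-promoter reporter units to report endogenous PPAR activity. After 24 h dosing, reporter mRNA is read by RT-PCR and capillary electrophoresis. Fitting is bidirectional against DMSO.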

[12] = ATG_RORE_CIS: Attagene CIS-FACTORIAL HepG2 Assay for human RAR-related Orphan Receptor Element (RORE) (AID 2282959); settings: HepG2 Attagene cis-factorial RORE reporter, mRNA; actives raise or lower the signal
In short: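 HepG2 cells carrying transiently transfected cis-regulated reporter units; RORE-driven reporter mRNA quantified 24 h post-dosing by RT-PCR, 6-FAM primer extension, HpaI digestion and capillary electrophoresis. Bidirectional fit versus DMSO.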

[13] = ATG_Sox_CIS: Attagene CIS-FACTORIAL HepG2 Assay for human SRY-box transcription factor (SOX) (AID 2282960); settings: HepG2 Attagene cis-factorial SOX reporter, mRNA; actives raise or lower the signal
In short: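 HepG2 cells transiently transfected with multiple cis-regulated reporter units, then dosed for 24 h. Reporter mRNA quantified by RT-PCR, fluorescent labelling, HpaI digestion and capillary electrophoresis; bidirectional fit versus DMSO.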

[14] = biological target: Transcription factor Sp1 (Homo sapiens) (UniProt P08047); assay: ATG_Sp1_CIS: Attagene CIS-FACTORIAL HepG2 Assay for human Specificity Protein 1 (Sp1) (AID 2282961); settings: HepG2 Sp1 cis-reporter transcription, actives raise or lower the signal
In short: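 HepG2 cells transiently transfected with multiplexed cis-regulated reporter constructs, chemical exposure 24 h. Reporter mRNA quantified by RT-PCR with capillary electrophoresis; bidirectional fit relative to DMSO.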

[15] = ATG_SREBP_CIS: Attagene CIS-FACTORIAL HepG2 Assay for human Sterol Regulatory Element Binding (SREBP) (AID 2282962); settings: HepG2 Attagene cis-factorial SREBP reporter, mRNA; actives raise or lower the signal
In short: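 HepG2 cells transiently transfected with multiplexed cis-promoter reporter units sensing endogenous transcription factors; reporter mRNA measured 24 h after dosing by RT-PCR, 6-FAM labeling, HpaI digestion and capillary electrophoresis. Bidirectional fit versus DMSO.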

[16] = ATG_TA_CIS: Attagene CIS-FACTORIAL HepG2 Assay for human TA Basal Promoter (AID 2282964); settings: HepG2 Attagene CIS-factorial TA basal promoter reporter; actives raise or lower the signal
In short: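 Background internal-marker endpoint from a 52-component HepG2 cis-reporter panel. Cells treated 24 h; reporter transcripts quantified via RT-PCR and CE fluorescence against DMSO baseline.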

[17] = ATG_TCF_b_cat_CIS: Attagene CIS-FACTORIAL HepG2 Assay for human T-Cell-Factor with beta-catenin (TCF/b-cat) (AID 2282965); settings: HepG2 TCF/beta-catenin cis-reporter transcription, actives raise or lower the signal
In short: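 In this cis-format system, transfected HepG2 cells report endogenous transcription factor activity. Readout after 24 h exposure is reporter transcript abundance from RT-PCR and capillary electrophoresis, analysed for gain or loss of signal versus DMSO.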

[18] = biological target: Heat shock factor protein 1 (Homo sapiens) (UniProt Q00613); assay: ATG_HSE_CIS: Attagene CIS-FACTORIAL HepG2 Assay for human Heat Shock Transcription Factor 1 (HSE) (AID 2282953); settings: HepG2 HSE cis-reporter, Attagene RNA transcription; actives raise or lower the signal
In short: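 Liver-derived HepG2 cells carry transiently introduced multiple reporter units governed by cis promoters. Reporter RNA measured 24 h post-dose through reverse transcription, PCR amplification, fluorescent labelling and capillary electrophoresis, normalised to DMSO.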

[19] = biological target: Signal transducer and activator of transcription 3 (Homo sapiens) (UniProt P40763); assay: ATG_STAT3_CIS: Attagene CIS-FACTORIAL HepG2 Assay for human Signal Transducer and Activator of Transcription 3 (STAT3) (AID 2282963); settings: HepG2, Attagene cis-factorial STAT3 reporter transcription; actives raise or lower the signal
In short: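 Transcript-level reporter assay. HepG2 transient MRTU transfection, 24 h exposure, fluorescence detection after RT-PCR and CE; DMSO baseline.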

[20] = biological target: Hypoxia-inducible factor 1-alpha (Homo sapiens) (UniProt Q16665); assay: ATG_HIF1a_CIS: Attagene CIS-FACTORIAL HepG2 Assay for human Hypoxia Inducible Factor 1 (HIF1A) (AID 2282951); settings: HepG2 Attagene cis-factorial HIF1a reporter transcription; actives raise or lower the signal
In short: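 HepG2 cells transiently transfected with multiple cis-regulated reporter transcription units measure endogenous transcription factor activity. After 24 h exposure, reporter mRNA is quantified by RT-PCR with 6-FAM labelling, HpaI digestion and capillary electrophoresis. Bidirectional fitting against DMSO.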

Measured: AC50

Bile acid receptor (Homo sapiens), sequence (Q96RI1 whole entry, looked up): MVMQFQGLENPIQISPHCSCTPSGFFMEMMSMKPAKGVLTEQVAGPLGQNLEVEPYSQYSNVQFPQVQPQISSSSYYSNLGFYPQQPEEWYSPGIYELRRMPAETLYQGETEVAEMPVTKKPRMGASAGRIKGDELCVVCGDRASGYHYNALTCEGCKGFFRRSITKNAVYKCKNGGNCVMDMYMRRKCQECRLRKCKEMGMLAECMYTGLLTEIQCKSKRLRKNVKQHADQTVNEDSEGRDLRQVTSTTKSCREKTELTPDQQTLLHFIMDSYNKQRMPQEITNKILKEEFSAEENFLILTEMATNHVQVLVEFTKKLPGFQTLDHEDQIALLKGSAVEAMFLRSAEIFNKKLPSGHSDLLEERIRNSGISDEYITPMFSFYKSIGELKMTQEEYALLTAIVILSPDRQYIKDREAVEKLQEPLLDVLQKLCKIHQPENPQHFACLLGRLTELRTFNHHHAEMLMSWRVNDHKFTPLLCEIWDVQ
Paired box protein Pax-6 (Homo sapiens), sequence (P26367 whole entry, looked up): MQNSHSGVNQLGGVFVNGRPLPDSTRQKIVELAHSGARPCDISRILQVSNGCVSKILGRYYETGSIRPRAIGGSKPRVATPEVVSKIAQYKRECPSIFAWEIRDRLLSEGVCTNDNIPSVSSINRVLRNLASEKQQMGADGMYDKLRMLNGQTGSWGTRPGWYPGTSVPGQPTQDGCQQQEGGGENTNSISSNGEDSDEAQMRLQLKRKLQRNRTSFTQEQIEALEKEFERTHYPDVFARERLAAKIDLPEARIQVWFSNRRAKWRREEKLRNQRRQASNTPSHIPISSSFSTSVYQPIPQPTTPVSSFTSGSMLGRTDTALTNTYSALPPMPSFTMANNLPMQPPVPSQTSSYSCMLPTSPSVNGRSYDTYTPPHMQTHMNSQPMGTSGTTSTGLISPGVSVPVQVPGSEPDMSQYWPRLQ
Transcription factor Sp1 (Homo sapiens), sequence (P08047 whole entry, looked up): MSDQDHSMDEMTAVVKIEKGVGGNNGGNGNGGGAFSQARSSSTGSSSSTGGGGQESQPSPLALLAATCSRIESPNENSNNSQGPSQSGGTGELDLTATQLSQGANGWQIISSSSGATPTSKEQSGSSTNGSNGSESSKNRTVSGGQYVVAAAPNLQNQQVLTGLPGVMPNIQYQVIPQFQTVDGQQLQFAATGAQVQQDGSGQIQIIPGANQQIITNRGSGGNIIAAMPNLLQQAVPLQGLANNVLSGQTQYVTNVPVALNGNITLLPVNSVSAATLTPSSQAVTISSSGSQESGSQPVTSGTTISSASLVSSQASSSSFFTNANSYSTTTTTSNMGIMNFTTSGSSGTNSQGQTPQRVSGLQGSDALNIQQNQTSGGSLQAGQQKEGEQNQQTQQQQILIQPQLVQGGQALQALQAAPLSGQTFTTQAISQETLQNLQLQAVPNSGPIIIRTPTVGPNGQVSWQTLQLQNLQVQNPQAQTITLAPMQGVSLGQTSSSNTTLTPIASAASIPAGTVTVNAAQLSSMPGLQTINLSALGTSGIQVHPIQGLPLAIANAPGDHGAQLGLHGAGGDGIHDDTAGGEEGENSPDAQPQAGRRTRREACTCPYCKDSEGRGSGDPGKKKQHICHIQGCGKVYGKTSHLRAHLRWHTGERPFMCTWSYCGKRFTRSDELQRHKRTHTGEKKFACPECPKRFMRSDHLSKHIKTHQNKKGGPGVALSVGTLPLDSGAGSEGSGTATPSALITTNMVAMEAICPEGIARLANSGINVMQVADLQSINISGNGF
Hepatocyte nuclear factor 6 (Homo sapiens), sequence (Q9UBC0 whole entry, looked up): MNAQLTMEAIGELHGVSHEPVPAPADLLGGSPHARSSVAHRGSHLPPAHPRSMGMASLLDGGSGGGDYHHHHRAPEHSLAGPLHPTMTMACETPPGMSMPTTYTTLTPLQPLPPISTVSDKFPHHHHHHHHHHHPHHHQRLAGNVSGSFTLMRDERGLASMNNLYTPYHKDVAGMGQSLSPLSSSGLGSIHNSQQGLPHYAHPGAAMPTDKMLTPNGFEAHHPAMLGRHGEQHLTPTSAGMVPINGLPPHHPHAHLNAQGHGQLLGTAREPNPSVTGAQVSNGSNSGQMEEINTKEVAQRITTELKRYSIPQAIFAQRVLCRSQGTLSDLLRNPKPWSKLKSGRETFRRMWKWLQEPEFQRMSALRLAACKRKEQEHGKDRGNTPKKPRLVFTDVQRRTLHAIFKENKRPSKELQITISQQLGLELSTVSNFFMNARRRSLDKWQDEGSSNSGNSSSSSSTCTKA
Heat shock factor protein 1 (Homo sapiens), sequence (Q00613 whole entry, looked up): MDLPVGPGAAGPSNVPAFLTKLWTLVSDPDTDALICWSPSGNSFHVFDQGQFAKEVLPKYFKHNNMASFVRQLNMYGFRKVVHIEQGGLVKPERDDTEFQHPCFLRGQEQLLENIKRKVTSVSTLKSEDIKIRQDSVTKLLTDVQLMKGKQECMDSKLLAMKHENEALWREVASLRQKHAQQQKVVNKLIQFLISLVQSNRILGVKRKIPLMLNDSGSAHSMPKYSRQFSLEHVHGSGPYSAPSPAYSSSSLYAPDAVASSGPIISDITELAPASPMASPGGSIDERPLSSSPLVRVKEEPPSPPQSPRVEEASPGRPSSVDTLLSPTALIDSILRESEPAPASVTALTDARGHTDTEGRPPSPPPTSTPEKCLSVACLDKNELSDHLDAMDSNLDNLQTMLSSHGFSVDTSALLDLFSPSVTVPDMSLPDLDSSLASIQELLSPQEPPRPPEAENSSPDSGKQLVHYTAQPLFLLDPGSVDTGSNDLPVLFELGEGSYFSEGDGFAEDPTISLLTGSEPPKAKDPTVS
Signal transducer and activator of transcription 3 (Homo sapiens), sequence (P40763 whole entry, looked up): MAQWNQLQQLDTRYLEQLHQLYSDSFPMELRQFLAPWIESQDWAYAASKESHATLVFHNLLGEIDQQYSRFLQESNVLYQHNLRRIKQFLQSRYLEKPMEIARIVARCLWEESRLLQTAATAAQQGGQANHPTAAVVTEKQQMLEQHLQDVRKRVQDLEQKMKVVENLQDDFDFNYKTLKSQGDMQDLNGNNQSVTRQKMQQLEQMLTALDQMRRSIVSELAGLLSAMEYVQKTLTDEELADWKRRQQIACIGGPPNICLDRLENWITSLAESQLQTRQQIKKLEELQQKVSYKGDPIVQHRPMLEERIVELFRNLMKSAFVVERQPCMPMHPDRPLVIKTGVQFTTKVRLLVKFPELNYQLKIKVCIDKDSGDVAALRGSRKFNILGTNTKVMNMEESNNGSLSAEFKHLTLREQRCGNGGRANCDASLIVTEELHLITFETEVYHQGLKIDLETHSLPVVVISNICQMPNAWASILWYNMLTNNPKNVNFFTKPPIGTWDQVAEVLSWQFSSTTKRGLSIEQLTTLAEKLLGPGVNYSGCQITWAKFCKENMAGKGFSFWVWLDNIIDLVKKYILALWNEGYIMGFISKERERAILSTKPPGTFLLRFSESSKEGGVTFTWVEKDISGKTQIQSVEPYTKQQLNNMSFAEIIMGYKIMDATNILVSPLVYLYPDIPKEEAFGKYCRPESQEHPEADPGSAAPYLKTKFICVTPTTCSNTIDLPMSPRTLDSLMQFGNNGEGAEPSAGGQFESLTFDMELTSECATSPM
Hypoxia-inducible factor 1-alpha (Homo sapiens), sequence (Q16665 whole entry, looked up): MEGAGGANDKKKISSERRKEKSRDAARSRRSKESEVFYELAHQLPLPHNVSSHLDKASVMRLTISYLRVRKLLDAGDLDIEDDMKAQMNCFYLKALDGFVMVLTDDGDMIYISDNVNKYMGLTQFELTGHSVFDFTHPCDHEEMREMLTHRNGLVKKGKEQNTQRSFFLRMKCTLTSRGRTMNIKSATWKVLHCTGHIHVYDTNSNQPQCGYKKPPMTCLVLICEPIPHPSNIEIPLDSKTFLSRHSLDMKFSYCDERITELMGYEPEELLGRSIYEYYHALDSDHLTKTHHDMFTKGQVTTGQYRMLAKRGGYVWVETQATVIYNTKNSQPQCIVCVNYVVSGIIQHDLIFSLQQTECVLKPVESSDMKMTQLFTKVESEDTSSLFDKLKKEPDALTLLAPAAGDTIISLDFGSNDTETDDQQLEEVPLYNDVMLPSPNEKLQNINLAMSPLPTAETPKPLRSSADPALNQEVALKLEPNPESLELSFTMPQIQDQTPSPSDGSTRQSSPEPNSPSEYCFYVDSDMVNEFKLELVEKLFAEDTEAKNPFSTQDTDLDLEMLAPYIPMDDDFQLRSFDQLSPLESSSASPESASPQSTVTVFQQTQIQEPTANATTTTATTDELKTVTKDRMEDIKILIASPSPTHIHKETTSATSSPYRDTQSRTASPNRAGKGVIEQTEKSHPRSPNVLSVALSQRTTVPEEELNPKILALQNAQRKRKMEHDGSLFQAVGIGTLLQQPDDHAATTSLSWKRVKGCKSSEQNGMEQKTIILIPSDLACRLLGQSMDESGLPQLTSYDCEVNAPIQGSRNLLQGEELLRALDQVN

CS(=O)(=O)c1ccc(C2=C(c3ccccc3)C(=O)OC2)cc1
active: [10] 20.1 µM
inactive: [1] | [2] | [3] | [4] | [5] | [6] | [7] | [8] | [9] | [11] | [12] | [13] | [14] | [15] | [16] | [17]

CCc1ncc(C)[nH]1
inactive: [1] | [2] | [3] | [4] | [5] | [6] | [18] | [7] | [8] | [9] | [10] | [11] | [12] | [13] | [14] | [15] | [19] | [16] | [17]

C=CC(=O)OCCC#N
active: [1] 58.1 µM | [2] 64.2 µM | [3] 70 µM | [18] 170 µM | [7] 86.2 µM | [9] 47.9 µM | [10] 62.5 µM | [13] 41.1 µM | [15] 76.4 µM
inactive: [4] | [5] | [11] | [12] | [14] | [16] | [17]

CCNCCO
inactive: [1] | [2] | [4] | [5] | [20] | [6] | [18] | [9] | [10] | [11] | [12] | [13] | [14] | [15] | [19] | [16] | [17]
